Compound activity (PubChem)
HEK293 tox – kills HEK 293 cells. HEK 293 viability, ATP luminescence (CellTiter-Glo), 48-72 h. Potency, µM (highest dose often 115 µM), without a hit: at the top dose activity change, negative = cytotoxicity, hits mostly inhibitors. 6.6% of 94,000 active; further: nearly all actives have a fitted effect of over 60% in size
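HEK 293 cells at 250 cells/well were exposed to compounds by pintool transfer for 48 or 72 hr at 37 degree Celsius, 5% CO2. Viability was read as ATP-coupled luminescence with CellTiter-Glo after 10 min at room temperature.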
hNpr1 antagonist – antagonists of human natriuretic peptide receptor Npr1 | AID 1347048 | Potency, µM (series often up to 46.3 µM), inactives show at the highest dose activity change, negative = inhibition, usual class: inhibitors | HEK293 hNpr1 GloSensor cGMP, ANP-stimulated luminescence | P16066 | 1.6% of 76,000 active; calls by dose curve; further: nearly all actives have a fitted effect of over 60% in size
Target sequence (P16066 whole entry, looked up): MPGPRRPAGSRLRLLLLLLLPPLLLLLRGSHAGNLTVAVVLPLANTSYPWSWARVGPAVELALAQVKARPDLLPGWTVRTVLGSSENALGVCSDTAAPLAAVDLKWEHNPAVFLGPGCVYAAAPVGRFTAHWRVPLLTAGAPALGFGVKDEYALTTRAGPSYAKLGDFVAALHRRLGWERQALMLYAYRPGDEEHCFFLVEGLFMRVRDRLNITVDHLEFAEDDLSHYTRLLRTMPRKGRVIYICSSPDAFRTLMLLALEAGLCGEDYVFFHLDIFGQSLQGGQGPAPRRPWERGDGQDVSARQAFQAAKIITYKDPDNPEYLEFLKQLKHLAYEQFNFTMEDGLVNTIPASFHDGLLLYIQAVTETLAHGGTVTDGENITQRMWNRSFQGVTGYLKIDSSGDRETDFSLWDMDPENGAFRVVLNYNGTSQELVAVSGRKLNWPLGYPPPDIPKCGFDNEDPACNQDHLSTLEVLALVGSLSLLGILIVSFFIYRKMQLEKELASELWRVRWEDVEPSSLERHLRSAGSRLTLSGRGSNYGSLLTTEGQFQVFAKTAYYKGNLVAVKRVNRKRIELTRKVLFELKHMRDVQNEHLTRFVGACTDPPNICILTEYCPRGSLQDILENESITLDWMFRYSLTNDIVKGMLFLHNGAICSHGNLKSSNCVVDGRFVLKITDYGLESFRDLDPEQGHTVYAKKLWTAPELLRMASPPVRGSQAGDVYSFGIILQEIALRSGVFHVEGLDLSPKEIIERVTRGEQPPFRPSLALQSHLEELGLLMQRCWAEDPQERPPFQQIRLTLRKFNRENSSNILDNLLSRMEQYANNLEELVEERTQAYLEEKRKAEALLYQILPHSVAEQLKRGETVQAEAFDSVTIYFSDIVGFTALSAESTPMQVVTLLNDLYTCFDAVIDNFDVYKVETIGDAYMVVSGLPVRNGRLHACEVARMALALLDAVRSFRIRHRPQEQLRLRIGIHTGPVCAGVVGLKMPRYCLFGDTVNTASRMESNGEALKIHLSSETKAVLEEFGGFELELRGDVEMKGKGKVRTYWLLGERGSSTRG
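Compound pre-incubated 30 min at room temperature on GloSensor-loaded HEK293 cells stably carrying hNpr1 and the pGS-40F cGMP biosensor. Stimulation uses hNppA at 0.1 nM final; luminescence is taken at baseline and 20 min post-agonist.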
Luciferase inh – inhibitors of firefly (Photinus pyralis) luciferase; purified P. pyralis luciferase, luminescence, biochemical; AID 1347043; Potency, µM (highest dose often 115 µM), most hits filed as inhibitors; 2.5% of 76,000 active; further: nearly all actives have a fitted effect of over 65% in size
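Purified 10nM P. pyralis luciferase with 10uM D-luciferin and 10uM ATP in 50mM Tris acetate pH 7.5, 10mM Mg acetate, 0.01% Tween-20, 0.05% BSA. qHTS titration; luminescence read by CCD imager.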
3T3 cytotox – cytotoxic compounds in NIH 3T3 cells. NIH 3T3 viability, CellTiter-Glo ATP luminescence, 48-72 h. Potency, µM (series often up to 96.7 µM), for inactives: top-dose activity change, negative = cytotoxicity, usual class: inhibitors. 4.3% of 94,000 active. AID 1345082; further: nearly all actives have a fitted effect of over 55% in size
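Mouse fibroblast NIH 3T3 cells, 400 per well, received compound via pintool and were incubated for 48 or 72 hr prior to CellTiter-Glo ATP luminescence measurement.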
GPT2 inhibitor – inhibitors of human GPT2 alanine aminotransferase. Q8TD30. Recombinant GPT2, coupled pyruvate oxidase/HRP Amplex Red fluorescence. Potency, µM (highest dose often 57.7 µM), without a hit: at the top dose activity change, negative = inhibition, actives largely listed as inhibitors. 0.25% of 100,000 active; further: nearly all actives have a fitted effect of over 60% in size
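Inhibition is scored from Amplex Red fluorescence generated when pyruvate oxidase and HRP act on pyruvate released by GPT2. Reactions contain 10ng/uL enzyme, 250uM a-KG and 2mM L-alanine and run 30 min at room temperature.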
Active calls of the source: *; i = inactive; ? = inconclusive; / = not tested or not shown; ! = a repeat was not active; [ ] = remark or other dose. Shown are actives, neighbours in structure and some others; about 10% of the full set was active somewhere. Unless noted, the call rests on the fitted dose curve; in most records, active means well fitted curve in the direction sought with a large enough effect; inconclusive means small, poorly fitted or top-dose-only effect, or another doubt; inactive means no such curve, though single readings can be large; an effect the other way counts as inactive or inconclusive. On the % scale 0 is the no-effect control and ±100 the full control effect; potency means the concentration at half of the fitted maximal effect.

SMILES	HEK293 tox	hNpr1 antagonist	Luciferase inh	3T3 cytotox	GPT2 inhibitor
CC(=O)NC[C@H]1C[C@@H]2CCN1C[C@@H]2c1cc(-c2ccccc2)nc(C)n1	-29.8%[172 µM]	0.6%[70.6 µM]	i	?	2.0%[88.5 µM]
CN1CCN(C(=O)Cc2c[nH]c3ncc(-c4ccnn4C)cc23)CC1	-11.4%[172 µM]	2.6%[70.6 µM]	i	100µM*	2.0%[88.5 µM]
Cc1ccc(-c2ccccc2CN2CCN(C(=O)Cc3ccccn3)CC2)cc1Cl	?	/	/	25.1µM*	-14.3%
Cc1ccc2c(c1)[C@H]1CN(C)CC[C@H]1N2C(=O)CSc1nnnn1-c1ccc(Cl)cc1	/	/	/	/	i
COc1ccc(-c2cnc3[nH]cc(CC(=O)N4CCN(C)CC4)c3c2)cc1OC	-21.8%[172 µM]	5.0%[70.6 µM]	i	?	i
O=C(Nc1ccc(=O)n2c1[C@@H]1C[C@@H](CN(S(=O)(=O)c3ccccc3)C1)C2)c1cncnc1	?	-19.3%	i	?	-2.7%
COc1ccc(CC(=O)N2[C@H]3CC[C@@H]2c2cnc(-c4ccc(F)cc4)nc2C3)cc1OC	79.4µM*	-29.2%	i	-18.8%	i
CCCCCC(=O)N1C[C@H](C(=O)OCC)[C@H]2c3ccccc3N(CC3CC3)C(=O)[C@]21C	31.6µM*	/	/	?	i
O=C(NC[C@H]1C[C@@H]2CCN1C[C@@H]2CN1CCC(Cc2ccccc2)CC1)c1ccc(C(F)(F)F)cc1	79.4µM*	1.0%	i	?	-16.1%
O=C(Nc1ccc2n(c1=O)C[C@H]1C[C@@H]2CN(C(=O)NC2CCCCC2)C1)c1ccco1	-13.2%[172 µM]	1.9%[70.6 µM]	i	89.1µM*	1.7%[88.5 µM]
COc1cc2c(cc1OC1CCCC1)NC(=O)C21CCN(C(C)=O)CC1	-33.7%[172 µM]	-6.4%[70.6 µM]	i	?	i
CCCCc1cn(C[C@H]2CC3CCN2C[C@@H]3C(=O)NCc2ccc3c(c2)OCO3)nn1 (stereo not given in full)	-2.0%[172 µM]	-5.3%[70.6 µM]	i	-8.7%[174 µM]	-16.8%[88.5 µM]
CCCCN1[C@@H]2CC[C@H]1CC(OC(c1ccc(F)cc1)c1ccc(F)cc1)C2 (stereo not given in full)	/	/	/	/	i
CCOC(=O)[C@H]1CN(C(=O)c2cccs2)[C@]2(C)C(=O)N(CC3CC3)c3ccccc3[C@H]12	?	/	/	?	i
C=C[C@H]1CN2CC[C@H]1C[C@@H]2CNC(=O)Nc1ccc(Br)cc1	56.2µM*	-5.6%[70.6 µM]	i	?	-3.2%[88.5 µM]
O=C(O)C1=NOC2CN(Cc3ccccn3)CC12 (stereo not given)	i	/	/	i	-8.8%[88.5 µM]
COc1cc2c(cc1OCc1ccccc1)NC(=O)C21CCN(C(C)=O)CC1	?	-3.0%[70.6 µM]	?	39.8µM*	-21.3%[88.5 µM]
COc1ccc(CC(=O)N2CCN(Cc3ccccc3-c3cccnc3)CC2)cc1	?	/	/	?	i
CCOC(=O)[C@H]1CN(C(=O)CCc2ccccc2)[C@]2(C)C(=O)N(CC3CC3)c3ccccc3[C@H]12	?	/	/	?	-6.3%[27.3 µM]
COc1cc2c(cc1Oc1ccccc1)NC(=O)C21CCN(c2ncccn2)CC1	?	-30.3%[70.6 µM]	i	79.4µM*	1.2%[88.5 µM]
COc1cc2c(cc1OC1CCCC1)NC(=O)C21CCN(C(=O)c2cccc(C#N)c2)CC1	?	-9.6%	i	22.4µM*	-9.1%
CO[C@@H]1[C@H](O)[C@@H](O[C@@H]2C[C@H]3CC[C@@H]4C(CC[C@]5(C)[C@@H](C6=CC(=O)OC6)CC[C@]45O)[C@@]3(C)[C@H](O)C2)O[C@H](C)[C@@H]1O (stereo not given in full)	/	/	/	/	i
CC(C)NC(=O)NC[C@H]1C[C@@H]2CCN1C[C@@H]2c1cc(-c2cccs2)nn1C	-14.9%[172 µM]	1.3%[70.6 µM]	i	-27.2%[174 µM]	-4.2%[88.5 µM]
CNC(=O)Oc1cccc2ccccc12	/	/	/	/	8.91µM*
CC[C@H]1CN2CC[C@H]1C[C@@H]2CNC(=O)CC(C)(C)CC(=O)O	-27.6%[172 µM]	-1.7%[70.6 µM]	i	-2.7%[174 µM]	i
SMILES	HEK293 tox	hNpr1 antagonist	Luciferase inh	3T3 cytotox	GPT2 inhibitor
CC(C)NC(=O)OC[C@H]1C[C@@H]2CCN1C[C@@H]2c1cc(C2CCCC2)nc(-c2ccncc2)n1	22.4µM*	-22.6%	i	28.2µM*	i
COc1cc2c(cc1Oc1ccccc1)NC(=O)C21CCN(c2ncc(C(C)C)cn2)CC1	?	6.9%	i	?	-20.5%
COc1cncc(CN2CCC3(CC2)C(=O)Nc2cc(Oc4ccccc4)c(OC)cc23)c1	35.5µM*	-26.5%	i	?	-1.1%
COc1ccccc1CC(=O)N1CC2(CCN(C)CC2)c2cc(OC)c(OCc3ccccc3)cc21	?	5.2%	i	31.6µM*	i
CN(C[C@H]1CN2CC[C@H]1C[C@@H]2CNC(=S)NCc1ccco1)c1ccccc1	39.8µM*	1.9%[70.6 µM]	i	28.2µM*	i
COc1cc2c(cc1OCc1ccccc1)N([S+](=O)([O-])c1cccnc1)CC21CCN(C)CC1	?	1.8%	i	14.1µM*	0.6%
CCCNC(=O)OC[C@H]1C[C@@H]2CCN1C[C@@H]2c1cc(-c2ccc(F)cc2)nc(C)n1	?	-0.9%[70.6 µM]	i	?	i
CC(C)NC(=O)NC[C@H]1C[C@@H]2CCN1C[C@@H]2CN(C)Cc1ccccc1	-9.7%[172 µM]	3.3%[70.6 µM]	i	-20.6%[174 µM]	-10.4%[88.5 µM]
Cc1ncc2c(n1)C[C@@H]1CC[C@H]2N1C(=O)CCc1ccccc1	0.4%	6.2%	i	4.8%	-14.1%
COc1ccc(-c2cc([C@H]3CN4CC[C@H]3C[C@@H]4CNC(=O)Nc3ccccc3)n(C)n2)cc1	?	1.8%	i	79.4µM*	i
CCOC(=O)[C@H]1CN(C(=O)c2ccc(C)cc2)[C@]2(C)C(=O)N(CCOC)c3ccccc3[C@H]12	-12.2%	/	/	?	/
CCC(CC)c1cc([C@H]2CN3CC[C@H]2C[C@@H]3CNC2CCN(C)CC2)nc(-c2ccncc2)n1	14.1µM*	-7.9%	i	17.8µM*	i
CCOC(=O)[C@H]1CN(C(=O)CC2CCCC2)[C@]2(C)C(=O)Nc3ccccc3[C@H]12	?	/	/	?	-18.7%[27.3 µM]
COc1cc2c(cc1OCc1ccccc1)N(C(=O)CC(C)C)CC21CCN(C)CC1	100µM*	4.0%[70.6 µM]	i	50.1µM*	2.8%[88.5 µM]
COc1cc2c(cc1OCc1ccccc1)NC(=O)C21CCN(Cc2ccncc2)CC1	?	?	i	?	1.4%[88.5 µM]
CC(=O)N1[C@H]2CC[C@@H]1c1cnc(-c3ccccc3)nc1C2	-21.7%	-1.4%	i	-11.1%	-0.6%
COc1cncc(-c2cc3c(cc2OC)C2(CCN(C(C)=O)CC2)C(=O)N3)c1	-14.5%[172 µM]	-0.1%[70.6 µM]	i	31.6µM*	2.6%[88.5 µM]
Cc1nc(-c2ccc(N(C)C)cc2)cc([C@H]2CN3CC[C@H]2C[C@@H]3COC(=O)Nc2ccccc2)n1	?	-25.3%	i	3.98µM*	-18.1%
CN1C(=O)[C@]23CC4C(C)(C)[C@@]5(C[C@@]41CN2CC[C@@]3(C)O)C(=O)Nc1c5ccc2c1OC=CC(C)(C)O2 (stereo not given in full)	/	/	/	/	3.2%[27.3 µM]
